# Screens from PubChem BioAssay.
# PD-1 reverse act = activators reversing PD-1 mediated T-cell inhibition, primary screen, luminescence, primary human CD4 T cells, PD-L1 beads | CellTiter-Glo 96 h | activation, % (concentration not given with the values) | 29,000 tested, under 10 active; call rule not given here;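 further: 0% = median vehicle wells and 100% = positive control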
# NOMO-1 viab = NOMO-1 AML cell viability reduction, primary screen, STK33 inhibitor project, CellTiter-Glo luminescence; inhibition, % (test concentration not listed); 37,000 tested, 7.5% active; NOMO-1 AML viability, 72 h; AID 2330, 2010; in the data active means inhibition above about 80%
# ROS inducer = ROS inducers in U2OS cancer cells, primary screen, cell-based, H2DCF-DA fluorescence; U2OS ROS induction; ROS induction (% of piperlongumine), % at 10 µM; 46,000 tested, 2% active; AID 624156, 2012; in the data active means ROS induction above about 79%, passing the limit was not always enough;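 further: 0% = DMSO vehicle median and 100% = reference compound median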
# Starred values were filed as active, the others as inactive; x = not tested or not shown. Shown is part of a subset that was picked to be rich in hits.
SMILES,PD-1 reverse act,NOMO-1 viab,ROS inducer
C[C@H]1CN([C@@H](C)CO)C(=O)c2cc(NC(=O)Nc3ccc(C(F)(F)F)cc3)ccc2O[C@@H]1CN(C)Cc1ccccc1,-1.8,94.3*,9.8
Cc1ccc(S(=O)(=O)Nc2ccc3c(c2)CC(=O)N([C@H](C)CO)C[C@@H](C)[C@@H](CN(C)Cc2ccc(-c4ccccc4)cc2)O3)cc1,0.4,10.6,13.1
CC(C)N(Cc1nc(-c2ccccc2Cl)no1)C(=O)c1ccccc1-c1ccccc1,x,35.7,x
C[C@H]1CN([C@@H](C)CO)C(=O)Cc2cc(NS(=O)(=O)c3ccccc3)ccc2O[C@H]1CN(C)Cc1ccc(-c2ccccc2)cc1,1.5,31.3,17.9
CCc1nn(CC(=O)NCCc2ccc(S(N)(=O)=O)cc2)c(=O)c2cc3occc3n12,x,x,-12.1
COc1ccc([Si](C)(C)[C@H]2[C@H](CCO)O[C@@]3(C(=O)N(Cc4cccc(N5CCC5=O)c4)c4ccccc43)[C@@H]2C)cc1,x,x,106.8*
C[C@H]1CN([C@@H](C)CO)C(=O)c2cccc(NC(=O)Nc3ccccc3)c2O[C@H]1CN(C)Cc1ccc2c(c1)OCO2,1.6,20.7,2.4
Cc1ccc(NC(=O)CSc2nc3ccsc3c(=O)n2Cc2ccccc2F)cc1Cl,x,x,4.8
C=CC(C)(C)c1[nH]cnc1/C=C1\NC(=O)C(C(C)C)NC1=O (centres undefined),1.5,106.2*,2.0
N#Cc1c(C(F)(F)F)cc(-c2cccs2)nc1S/C=C/C(=O)c1ccccc1,-2.8,115.9*,126.2*
COc1ccc(CN(C)C[C@H]2Oc3c(NC(=O)Nc4ccc(OC)cc4)cccc3C(=O)N([C@@H](C)CO)C[C@H]2C)cc1,-0.4,14.3,-10.1
C[C@@H]1CCCCO[C@H](CN(C)Cc2ccc(C(=O)Nc3ccccc3N)cc2)[C@@H](C)CN([C@H](C)CO)C(=O)c2cc(NS(C)(=O)=O)ccc2O1,-1.0,65.9,4.3
COc1cc(C2NC(=S)NC(c3ccccc3)=C2C(=O)c2ccccc2)cc(I)c1OCCO (centres undefined),-3.9,25.9,6.4
CC(=O)OC1/C=C(/C(=O)O)CC/C=C(/C)C(=O)/C=C\C1(C)C (centres undefined),-7.8,119.9*,90.2*
CCN(Cc1ccccc1)C(=O)N1CCOCC1,x,x,-9.4
CC(C)(C)c1ccc2c(c1)NC(=O)CO2,x,x,-14.4
Cc1nc2ccccc2n1CC(O)COCC1CC=CCC1 (centres undefined),0.6,40.6,2.5
COc1ccccc1/C=C/C=N\N1CCN(c2ccccc2)CC1,x,x,13.1
C[C@@H]1CN([C@H](C)CO)C(=O)Cc2cc(NC(=O)CCCCCC(=O)Nc3ccccc3N)ccc2O[C@@H]1CN(C)CC1CCCCC1,-0.8,133.4*,12.2
CNC(=O)CSCc1ccc(Br)cc1,0.3,18.4,-8.6
CCCN(CCC)CN1C(=S)SC2=NC(=O)CCCN21,x,x,-2.3
COC(=O)c1ccccc1NC(=O)CN(c1cccc(F)c1)S(C)(=O)=O,x,-4.5,x
COC(=O)c1c(C)oc2ccc(N(C(=O)c3ccncc3)S(=O)(=O)c3ccc(OC)cc3)cc12,-4.0,111.5*,38.8
N#C/C(=C/c1ccc(O)c(O)c1)C(=O)OC/C=C/c1ccccc1,x,99.2*,2.2
O=C(CNC(=O)c1cccs1)NCc1cccs1,x,x,-15.0
SMILES,PD-1 reverse act,NOMO-1 viab,ROS inducer
CC(Oc1ccc(Cl)cc1Cl)C(=O)Nc1cccc(NC(=O)c2ccc(Cl)cc2Cl)c1 (centres undefined),1.0,17.3,-5.7
Cc1ccc(NC(=O)CSc2nnc(-c3ccc(Cl)c(Cl)c3)n2C)cc1C,x,2.4,x
C[C@@H]1CN([C@@H](C)CO)C(=O)c2cc(NC(=O)Cc3cn(C)c4ccccc34)ccc2O[C@H]1CN(C)Cc1ccc(Oc2ccccc2)cc1,x,55.5,31.8
CC(C)=CCc1c(O)cc(O)c2c1OC(c1ccc(O)c(O)c1)CC2=O (centres undefined),x,x,52.1
C[C@@H]1CCCCO[C@@H](CN(C)Cc2ccc(C(=O)Nc3ccccc3N)cc2)[C@@H](C)CN([C@H](C)CO)C(=O)c2cc(NS(=O)(=O)c3cccs3)ccc2O1,-0.2,138.5*,-1.3
O=C(Nc1ccccc1)c1ccc(CSc2nnc(-c3ccncc3)n2-c2ccccc2)cc1,-0.8,33.4,109.2*
C[C@H]1CN([C@@H](C)CO)C(=O)c2cc(NC(=O)Nc3ccc(C(F)(F)F)cc3)ccc2O[C@@H]1CN(C)S(=O)(=O)c1ccccc1,-2.6,20.4,3.0
Cc1noc(C)c1NC(=O)Nc1ccc2c(c1)CC(=O)N([C@@H](C)CO)C[C@@H](C)[C@@H](CN(C)S(=O)(=O)c1c(C)noc1C)O2,0.9,26.5,85.2*
Cc1cc(C)n2nc(SCC(=O)NC(C)CCc3ccccc3)nc2n1 (centres undefined),x,x,-4.3
C[C@H](CO)N1C[C@H](C)[C@H](CN(C)Cc2cccc(C(F)(F)F)c2)Oc2ncc(-c3cccc(F)c3)cc2C1=O,x,x,49.3
C[C@H]1CN([C@@H](C)CO)C(=O)c2cccc(NC(=O)Nc3ccccc3)c2O[C@@H]1CN(C)Cc1ccc2c(c1)OCO2,-4.1,67.9,12.5
Cc1nnc(-c2ccccc2)c(=O)n1/N=C/c1ccc2c(c1)OCO2,x,x,5.2
C[C@@H]1CN([C@H](C)CO)C(=O)c2cc(NS(=O)(=O)c3cccs3)ccc2O[C@@H]1CN(C)Cc1ccc(Oc2ccccc2)cc1,x,105.9*,22.2
C[C@@H]1CN([C@@H](C)CO)C(=O)c2cc(NC(=O)CCCCCC(=O)Nc3ccccc3N)ccc2O[C@H]1CN(C)CC1CCCCC1,x,x,-8.5
CC1(C)CC(C)(c2ccccc2)c2cc(SC#N)ccc2N1 (centres undefined),-4.8,113.7*,113.6*
Clc1ccc(OCc2nc(CSc3cccs3)no2)c(Cl)c1,x,x,-7.0
Cc1nc2c(c(C)nn2C(C)(C)C)c(C)c1CCC(=O)NCCCc1ccccc1,x,x,15.6
O=C(NCCC1=CCCCC1)c1ccc2c(c1)OCO2,x,x,-0.2
C[C@@H]1CN([C@H](C)CO)C(=O)c2cc(NC(=O)Nc3ccc(C(F)(F)F)cc3)ccc2O[C@H]1CN(C)Cc1ccncc1,-1.7,-6.3,12.7
Cc1ccn2cc(CNS(=O)(=O)N(C)C)nc2c1,x,x,-10.0
C[C@H](CO)N1C[C@H](C)[C@H](CN(C)Cc2ccc(Oc3ccccc3)cc2)Oc2ccc(NS(=O)(=O)c3cccs3)cc2CC1=O,-0.8,31.7,21.6
COc1ccc(NC(=O)N(C)C[C@H]2Oc3ccc(NC(=O)Nc4ccc(C(F)(F)F)cc4)cc3CC(=O)N([C@@H](C)CO)C[C@H]2C)cc1,x,124.4*,-0.4
COCCOC(=O)N1C(=O)[C@@]2(c3cc(C#CCC(C(=O)OC)C(=O)OC)ccc31)[C@H](C(=O)N1CCN(c3ncccn3)CC1)[C@H]1C(=O)O[C@H](c3ccccc3)[C@H](c3ccccc3)N1[C@@H]2c1ccccc1OCCO,x,x,79.8*
C[C@H]1CN([C@@H](C)CO)C(=O)Cc2cc(NC(=O)Nc3ccc(C(F)(F)F)cc3)ccc2O[C@@H]1CN(C)S(=O)(=O)c1cn(C)cn1,0.6,-11.1,-8.7
